The text below walks through data of PubChem BioAssay (NCATS).

Records with an inconclusive call do not appear. Active and inactive are the calls of the source. The call rests on the fitted dose curve.

The nature of test [1]: Primary qHTS for Huh7 cytotoxicity: counterscreen for inhibitors of MERS-S pseudotyped particle cell entry (AID 1479147). On activity change, negative = cytotoxicity: on the % scale 0 is the no-effect control and ±100 the full control effect. Conditions: outcome: dose series up to 57.1 µM unless noted.
A short description of test [2]: Primary qHTS for inhibitors of MERS-S pseudo-typed particle cell entry (AID 1479149). Further: nearly all actives have a fitted effect of over 60% in size. Further: potency means the concentration at half of the fitted maximal effect. On activity change, negative = inhibition: on the % scale 0 is the no-effect control and ±100 the full control effect. Conditions: outcome: dose series up to 57.1 µM unless noted. For orientation: qHTS replaces the single test concentration by a dilution series.
A short description of test [3]: Primary qHTS for Vero E6 cytotoxicity: counterscreen for inhibitors of SARS-S pseudo-typed particle cell entry (AID 1479150). On activity change, negative = cytotoxicity: on the % scale 0 is the no-effect control and ±100 the full control effect. Conditions: outcome: dose series up to 57.1 µM unless noted.
Test [4] is described as follows: Cytotoxicity counterscreen for inhibitors of SARS-CoV-2 cell entry (AID 1645845). Further: nearly all actives have a fitted effect of over 50% in size. On activity change, negative = cytotoxicity: on the % scale 0 is the no-effect control and ±100 the full control effect. Conditions: outcome: dose series up to 57.1 µM unless noted. Summed up: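 48 h compound treatment (after 1 h preincubation), HEK293-ACE2 cells, 37 C/5% CO2; ATP luminescence endpoint; normalized to cell wells and media blanks.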
For orientation: Counterscreens check selectivity or assay interference.

The nature of test [5]: Primary qHTS to identify inhibitors of SARS-CoV-2 cell entry (AID 1645846). Further: nearly all actives have a fitted effect of over 45% in size. Further: potency means the concentration at half of the fitted maximal effect. Conditions: SARS-CoV-2 pseudovirus cell entry assay, luminescence; activity change, negative = inhibition: at 57.1 µM (top of the series) unless noted. Summed up: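 HEK293-ACE2 (Expi293F, stable hACE2), 1500 cells/well, o/n 37C; cpd 23 nL pin, 1 h; MLV-PP w/ SARS-CoV-2-S (Wuhan-Hu-1, Δ19 C-term); 48 h 37C; Bright-Glo luminescence; normalized vs S-PP and bald PP.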

For the compound `CCCCC(CC)COc1ccc(-c2nc(-c3ccc(OC)cc3)nc(-c3ccc(OCC(CC)CCCC)cc3O)n2)c(O)c1` (stereo not given), the results for the activity change, negative = cytotoxicity in test [1], in test [3] and in test [4] were -14.4% [at 5.34 µM] (inactive), -1.62% [at 5.34 µM] (inactive) and -8.22% [at 5.25 µM] (inactive), respectively. In addition, in test [2], the activity change, negative = inhibition was -1.24% [at 5.34 µM] (inactive). In addition, the outcome in test [5] is “inactive [at 5.25 µM]”.
For `O=C(OC[C@H]1O[C@@H](OC(=O)c2cc(O)c(O)c(O)c2)[C@H](O)[C@@H](OC(=O)c2cc(O)c(O)c(O)c2)[C@@H]1O)c1cc(O)c(O)c(O)c1`, the Potency result in test [1], in test [2], in test [3] and in test [4] was “inactive” throughout. Further, the activity change, negative = inhibition in test [5] is -1.77%.
Regarding `OC[C@H]1O[C@H](O[C@H]2[C@H](O)[C@@H](O)[C@H](O)O[C@@H]2CO)[C@H](O)[C@@H](O)[C@@H]1O`, the Potency result in test [1], in test [2], in test [3] and in test [4] was “inactive” throughout. The activity change, negative = inhibition in test [5] is -20.9%.
In the case of `CC(C)c1nc(N(C)S(C)(=O)=O)nc(-c2ccc(F)cc2)c1/C=C/[C@@H](O)C[C@@H](O)CC(=O)O`, the Potency entry in test [1], in test [2], in test [3], in test [4] and in test [5] was “inactive” throughout.
Regarding `O=C(O)c1cc(=O)c2c3nc4ccccc4oc-3cc(=O)c2[nH]1`, the Potency result in test [1], in test [2], in test [3] and in test [4] was “inactive” throughout. Besides, the activity change, negative = inhibition in test [5] is -16.2%.
For `CC1CCC(C(C)C)C(OC(=O)c2ccccc2O)C1` (stereo not given), the Potency result in test [1], in test [2], in test [3], in test [4] and in test [5] was “inactive” in each case.
Turning to `C[C@]12C=CC(=O)C=C1CC[C@@H]1[C@@H]2[C@@H](O)C[C@@]2(C)[C@H]1CC[C@]2(O)C(=O)COP(=O)(O)O`, the activity change, negative = cytotoxicity in test [1] was -13.3% [at 11.4 µM] (inactive); in test [3], -2.88% [at 11.4 µM] (inactive); in test [4], -0.915% [at 11.3 µM] (inactive). The activity change, negative = inhibition in test [2] is -22% [at 11.4 µM] (inactive); in test [5], -19.2% [at 11.3 µM].
In the case of `CCC(C)(C)OC(=O)N[C@@H](Cc1c[nH]c2ccccc12)C(=O)N[C@@H](CCSC)C(=O)N[C@@H](CC(=O)O)C(=O)N[C@@H](Cc1ccccc1)C(N)=O`, the Potency entry in test [1], in test [2], in test [3] and in test [4] was “inactive” in each case. Moreover, the activity change, negative = inhibition in test [5] was -23%.
`CC#CCC(C)[C@H](O)/C=C/[C@@H]1[C@H]2c3cccc(CCCC(=O)O)c3O[C@H]2C[C@H]1O` (stereo not given in full): the Potency result in test [1], in test [2], in test [3] and in test [4] was “inactive” each time. For the same compound, in test [5], the activity change, negative = inhibition is -5.27%.
Take `CC(C)CCC[C@@H](C)[C@H]1CC[C@H]2[C@@H]3CC=C4C[C@@H](O)CC[C@]4(C)[C@@H]3CC[C@]12C`: the Potency result in test [1], in test [2], in test [3], in test [4] and in test [5] was “inactive” in each case.
Turning to `CCOc1nc2cccc(C(=O)O)c2n1Cc1ccc(-c2ccccc2-c2noc(=O)[nH]2)cc1`, the Potency result in test [1], in test [2], in test [3] and in test [4] was “inactive” throughout. Further, the activity change, negative = inhibition in test [5] is -24.5%.
Consider `CN1CC(O)c2cc(N=NC(=N)N)c(O)cc21` (stereo not given), for which the Potency result in test [1], in test [2], in test [3] and in test [4] was “inactive” throughout. Also, in test [5], the activity change, negative = inhibition is -23.2%.
For `N=c1ccn2c(n1)O[C@@H]1[C@@H](O)[C@H](CO)O[C@@H]12`, the Potency result in test [1], in test [3] and in test [4] was “inactive” in each case. Moreover, the values for the Potency in test [2] and in test [5] were 8.91 µM (active) and 2.51 µM (active), respectively.
As for `CCOc1cc(C(CS(C)(=O)=O)N2C(=O)c3cccc(NC(C)=O)c3C2=O)ccc1OC` (stereo not given), the Potency entry in test [1], in test [2], in test [3] and in test [4] was “inactive” each time. Also, the activity change, negative = inhibition in test [5] is -21.8%.
As to `Cc1cc(CC(C)C[Si](C)(O[Si](C)(C)C)O[Si](C)(C)C)c(O)c(-n2nc3ccccc3n2)c1` (stereo not given), the Potency entry in test [1], in test [2], in test [3] and in test [4] was “inactive” throughout. For the same compound, the activity change, negative = inhibition in test [5] is -21.7% [at 19 µM].
As for `CCCCC(F)(F)C1(O)CCC2C(CC(=O)C2CCCCCCC(=O)O)O1` (stereo not given), the Potency entry in test [1], in test [2], in test [3], in test [4] and in test [5] was “inactive” in each case.
For the compound `N=C1CCCN1Cc1[nH]c(=O)[nH]c(=O)c1Cl`, the Potency result in test [1], in test [2], in test [3] and in test [4] was “inactive” each time. For the same compound, the activity change, negative = inhibition in test [5] is -1.38%.
As to `N[C@@H](C(=O)N[C@@H]1C(=O)N2C(C(=O)O)=C(Cl)CC[C@H]12)c1ccccc1`, the Potency entry in test [1], in test [2], in test [3] and in test [4] was “inactive” throughout. The activity change, negative = inhibition in test [5] is -20.1%.
For the compound `CCCC(=O)Nc1c(I)cc(I)c(CC(CC)C(=O)O)c1I` (stereo not given), the Potency result in test [1], in test [2], in test [3] and in test [4] was “inactive” each time. Also, the activity change, negative = inhibition in test [5] was -27.1%.
As for `CCC(=O)O[C@@H]1CC(=O)O[C@H](C)C/C=C/C=C/[C@@H](O)[C@H](C)C[C@H](CC=O)[C@H](OC2O[C@H](C)[C@@H](O[C@H]3C[C@@](C)(O)[C@@H](OC(=O)CC)[C@H](C)O3)[C@H](N(C)C)[C@H]2O)[C@H]1OC` (stereo not given in full), the Potency entry in test [1], in test [2], in test [3] and in test [4] was “inactive” throughout. Besides, the activity change, negative = inhibition in test [5] was -26.3%.
For the compound `Cc1cccc(C)c1N(CCCc1cccnc1)C(=O)C(C)N` (stereo not given), the Potency entry in test [1], in test [2], in test [3] and in test [4] was “inactive” throughout. Further, the activity change, negative = inhibition in test [5] is -18.9%.
As for `CCC(c1ccccc1)c1noc(CCN(CC)CC)n1` (stereo not given), the Potency result in test [1], in test [2], in test [3] and in test [4] was “inactive” throughout. The activity change, negative = inhibition in test [5] is -15.7%.
As for `Oc1cc(O)cc(O)c1`, the Potency result in test [1], in test [2], in test [3] and in test [4] was “inactive” throughout. The activity change, negative = inhibition in test [5] was -21.2%.
Consider `C[C@@H]1C[C@H]2[C@@H]3C[C@H](F)C4=CC(=O)C=C[C@]4(C)[C@@]3(Cl)[C@@H](O)C[C@]2(C)[C@H]1C(=O)COC(=O)C(C)(C)C`, for which the Potency result in test [1], in test [2], in test [3] and in test [4] was “inactive” in each case. The activity change, negative = inhibition in test [5] was determined as 1.93%.
Take `CCCCCC(O)/C=C/[C@@H]1C(CCCCCCC(=O)O)C(=O)C[C@@H]1O` (stereo not given in full): the Potency entry in test [1], in test [2], in test [3] and in test [4] was “inactive” each time. Also, the activity change, negative = inhibition in test [5] was -20.3%.
Regarding `CCC(=O)OC1(C(=O)CCl)C(C)CC2C3CC(F)C4=CC(=O)C=CC4(C)C3(F)C(O)CC21C` (stereo not given), the Potency entry in test [1], in test [2], in test [3] and in test [4] was “inactive” throughout. Besides, the activity change, negative = inhibition in test [5] is -5.75%.
Take `Cc1ccccc1-c1cc(N2CCN(C)CC2)ncc1N(C)C(=O)C(C)(C)c1cc(C(F)(F)F)cc(C(F)(F)F)c1`: the Potency result in test [1], in test [2], in test [3] and in test [4] was “inactive” throughout. The activity change, negative = inhibition in test [5] was determined as 3.24%.
